“And” between values parts separate entries of the source, which are not always exact repeats. Identical values can stand only once. Records with an inconclusive call do not appear. A call without a number means that no potency is given here. Some compounds were tested as several samples or in several runs, with calls that do not always agree. The source made the active and inactive calls. Unless noted, the call rests on the fitted dose curve; in most records, active means well fitted curve in the direction sought with a large enough effect in the repeat runs; inconclusive means weak or mixed curves; inactive means no such curve, though single readings can be large; an effect the other way counts as inactive or inconclusive.
Tests used:
[1] = target: Aryl hydrocarbon receptor (Homo sapiens) (UniProt P35869); experiment: qHTS assay to identify small molecule that activate the aryl hydrocarbon receptor (AhR) signaling pathway (AID 743085); further: nearly all actives have a fitted effect of over 15% in size; further: potency means the concentration at half of the fitted maximal effect;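 on activation: HG2L7.5c1 human HepG2 liver cells with stably integrated DRE-driven firefly reporter; series mostly up to about 70 µM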
Summary of the method: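 HepG2 cells (HG2L7.5c1) stably carrying a firefly luciferase reporter driven by 20 dioxin responsive elements were exposed to compound for 24 h at 37C after a 5 h settling period; luminescence rise (ONE-Glo) indicated activation.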

[2] = qHTS assay to identify small molecule that activate the aryl hydrocarbon receptor (AhR) signaling pathway - cell viability counter screen (AID 743086); further: nearly all actives have a fitted effect of over 45% in size; further: potency means the concentration at half of the fitted maximal effect
Summary of the method: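 HepG2-AhR-luc (HG2L7.5c1) cells, 4000/well, treated 24 h at 37 C with compound; viability measured as CellTiter-Fluor fluorescence after 30 min in the same wells as the luciferase read.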

[3] = target: Peroxisome proliferator-activated receptor gamma (Homo sapiens) (UniProt P37231); experiment: qHTS assay to identify small molecule antagonists of the peroxisome proliferator-activated receptor gamma (PPARg) signaling pathway (AID 743191; calls by dose curve; further: nearly all actives have a fitted effect of over 30% in size; further: potency means the concentration at half of the fitted maximal effect)
Summary of the method: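 GeneBLAzer PPARg UAS-bla HEK293H cells, 5 h post-plating, exposed to compounds 17 h at 37C. LiveBLAzer B/G FRET substrate added for 1 h at room temperature; beta-lactamase reporter read by fluorescence intensity.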

[4] = qHTS assay to identify small molecule antagonists of the peroxisome proliferator-activated receptor gamma (PPARg) signaling pathway - cell viability counter screen (AID 743194); settings: Potency: co-treated with 50 nM rosiglitazone unless noted; further: nearly all actives have a fitted effect of over 55% in size; further: potency means the concentration at half of the fitted maximal effect
Summary of the method: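 Cytotoxicity counter screen in PPARg-bla HEK293H cells, same wells as reporter assay. Compounds plus 50 nM rosiglitazone (final) for 17 h at 37 C, then viability read by CellTiter-Glo luminescence.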

[5] = qHTS assay for small molecule agonists of the antioxidant response element (ARE) signaling pathway - cell viability counter screen (AID 743203; calls by dose curve; further: nearly all actives have a fitted effect of over 55% in size; further: potency means the concentration at half of the fitted maximal effect)
Summary of the method: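 Cytotoxicity was tested in parallel with the ARE reporter screen. ARE-bla HepG2 cells were exposed to compounds for 16 hrs, and viability was taken from CellTiter-Glo luminescence.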

[6] = qHTS assay to identify small molecule agonists of the peroxisome proliferator-activated receptor delta (PPARd) signaling pathway - cell viability counter screen (AID 743211); further: nearly all actives have a fitted effect of over 55% in size; further: potency means the concentration at half of the fitted maximal effect
Summary of the method: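 PPARd-bla HEK293H cells (UAS-beta-lactamase reporter) were treated with compounds for 17 h at 37 C. Viability was then read in the same wells by CellTiter-Glo luminescence after 30 min at room temperature.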

[7] = qHTS assay to identify small molecule antagonists of the peroxisome proliferator-activated receptor delta (PPARd) signaling pathway - cell viability counter screen (AID 743213); further: nearly all actives have a fitted effect of over 50% in size; further: potency means the concentration at half of the fitted maximal effect
Summary of the method: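 CellTiter-Glo was added to PPARd-bla HEK293H wells following 17 h compound treatment in the presence of 300 nM L165041. Luminescence was recorded after 30 min at room temperature.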

[8] = qHTS assay to identify small molecule agonists of the farnesoid-X-receptor (FXR) signaling pathway - cell viability counter screen (AID 743218); further: nearly all actives have a fitted effect of over 45% in size; further: potency means the concentration at half of the fitted maximal effect
Summary of the method: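 Cells were seeded, left 5 h at 37 C and 5% CO2, then dosed with compound in DMSO for 16 h. After the beta-lactamase FRET read, CellTiter-Glo was added and luminescence measured 30 min later.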

[9] = qHTS assay to identify small molecule antagonists of the farnesoid-X-receptor (FXR) signaling pathway - cell viability counter screen (AID 743221; active means well fitted cell-killing curve with a large enough effect in the repeat runs, not every such curve was filed as active; further: nearly all actives have a fitted effect of over 50% in size; further: potency means the concentration at half of the fitted maximal effect)
Summary of the method: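 FXR-UAS-bla HEK 293T cells were treated with test compounds plus chenodeoxycholic acid (50 uM final) for 16 h at 37 C. Cell viability in the same wells was then read as CellTiter-Glo luminescence after 30 min at room temperature.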

[10] = target: Vitamin D3 receptor (Homo sapiens) (UniProt P11473); experiment: qHTS assay to identify small molecule agonists of the vitamin D receptor (VDR) signaling pathway (AID 743222; calls by dose curve)
Summary of the method: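 Cells carrying a VDR-driven beta-lactamase reporter are seeded at 2,000 per well and rested 4 h. Compounds in DMSO are added for 16 h at 37C, and FRET substrate fluorescence is measured after 2 h at room temperature.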

[11] = qHTS assay to identify small molecule agonists of the vitamin D receptor (VDR) signaling pathway - cell viability counter screen (AID 743224); further: nearly all actives have a fitted effect of over 50% in size; further: potency means the concentration at half of the fitted maximal effect
Summary of the method: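 Cells: VDR-bla, 2,000/well, settled 4 h. Treatment: compounds in DMSO, 16 h, 37C/5% CO2. Readout: CellTiter-Glo luminescence after 30 min RT.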

[12] = qHTS assay for small molecule agonists of the antioxidant response element (ARE) signaling pathway (AID 743202; active means well fitted activation curve with a large enough effect in the signal ratio in the repeat runs, not every such curve was filed as active; the % refers to the signal ratio; further: potency means the concentration at half of the fitted maximal effect)
Summary of the method: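 HepG2 ARE-bla cells; 16 h treatment at 37 C; FRET-based beta-lactamase fluorescence read after 2 h substrate incubation at room temperature.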

[13] = target: Vitamin D3 receptor (Homo sapiens) (UniProt P11473); experiment: qHTS assay to identify small molecule antagonists of the vitamin D receptor (VDR) signaling pathway (AID 743223; active means well fitted inhibition curve with a large enough effect in the signal ratio in the repeat runs, not every such curve was filed as active; the % refers to the signal ratio)
Summary of the method: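 VDR-bla cells were plated, incubated 4 h at 37C, then given compound and 1alpha,25-dihydroxyvitamin D3 (3 nM final). After 16 h at 37C, LiveBLAzer B/G FRET substrate was added for 2 h at room temperature and fluorescence read.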

[14] = qHTS assay for small molecule activators of the heat shock response signaling pathway - cell viability counter screen (AID 743209); further: nearly all actives have a fitted effect of over 50% in size; further: potency means the concentration at half of the fitted maximal effect
Summary of the method: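 Cytotoxicity counter screen run in parallel with the HSE beta-lactamase reporter, using the same wells. HeLa HSE-bla cells received compound for 5 h at 37 C; ATP-based CellTiter-Glo luminescence was measured after 30 min at room temperature.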

[15] = target: Peroxisome proliferator-activated receptor delta (Homo sapiens) (UniProt Q03181); experiment: qHTS assay to identify small molecule agonists of the peroxisome proliferator-activated receptor delta (PPARd) signaling pathway (AID 743212; calls by dose curve)
Summary of the method: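 Tox21 library screened in GeneBLAzer PPARd UAS-bla HEK293H cells. After compound treatment at 37 C, a FRET-based beta-lactamase substrate was applied for 2 h and fluorescence recorded.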

[16] = target: Peroxisome proliferator-activated receptor delta (Homo sapiens) (UniProt Q03181); experiment: qHTS assay to identify small molecule antagonists of the peroxisome proliferator-activated receptor delta (PPARd) signaling pathway (AID 743215; active means well fitted inhibition curve with a large enough effect in the signal ratio in the repeat runs, not every such curve was filed as active; the % refers to the signal ratio;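 further: cells stimulated with agonist L165041 at 300 nM final during compound exposure; series mostly up to about 62 µM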)
Summary of the method: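 Cells: HEK293H with a UAS-driven beta-lactamase reporter responsive to PPARd. Compounds were co-added with L165041 (300 nM, final) and incubated 17 h at 37 C before a 2 h room-temperature FRET substrate step and fluorescence reading.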

[17] = target: Bile acid receptor (Homo sapiens) (UniProt Q96RI1); experiment: qHTS assay to identify small molecule antagonists of the farnesoid-X-receptor (FXR) signaling pathway (AID 743217; active means well fitted inhibition curve with a large enough effect in the signal ratio in the repeat runs, not every such curve was filed as active; the % refers to the signal ratio)
Summary of the method: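 Cells carrying a UAS-driven beta-lactamase reporter (GeneBLAzer FXR-UAS-bla HEK 293T) were plated and rested 5 h at 37 °C. Compounds in DMSO were added alongside chenodeoxycholic acid agonist at 50 uM final and left 16 h at 37 °C before FRET substrate readout.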

[18] = target: Bile acid receptor (Homo sapiens) (UniProt Q96RI1); experiment: qHTS assay to identify small molecule agonists of the farnesoid-X-receptor (FXR) signaling pathway (AID 743220; active means well fitted activation curve with a large enough effect in the signal ratio in the repeat runs, not every such curve was filed as active; the % refers to the signal ratio)
Summary of the method: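 FXR-UAS-bla HEK 293T cells carrying a UAS-driven beta-lactamase reporter were plated for 5 h at 37C/5% CO2, then exposed to DMSO-dissolved Tox21 10K compounds for 16 h at 37C. A LiveBLAzer B/G FRET substrate was loaded for 2 h at room temperature before fluorescence reading.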

[19] = qHTS assay for small molecule activators of the heat shock response signaling pathway (AID 743210; active means well fitted activation curve with a large enough effect in the signal ratio in the repeat runs, with a control signal flat, not every such curve was filed as active; the % refers to the signal ratio;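 further: HeLa cells with beta-lactamase reporter driven by heat shock elements; series mostly up to about 63 µM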)
Summary of the method: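 Following overnight attachment, HSE-bla HeLa cells received test compounds for 5 h at 37 C; beta-lactamase activity was then detected via FRET substrate fluorescence.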

Sequence of Peroxisome proliferator-activated receptor delta (Homo sapiens) (Q03181 whole entry, looked up): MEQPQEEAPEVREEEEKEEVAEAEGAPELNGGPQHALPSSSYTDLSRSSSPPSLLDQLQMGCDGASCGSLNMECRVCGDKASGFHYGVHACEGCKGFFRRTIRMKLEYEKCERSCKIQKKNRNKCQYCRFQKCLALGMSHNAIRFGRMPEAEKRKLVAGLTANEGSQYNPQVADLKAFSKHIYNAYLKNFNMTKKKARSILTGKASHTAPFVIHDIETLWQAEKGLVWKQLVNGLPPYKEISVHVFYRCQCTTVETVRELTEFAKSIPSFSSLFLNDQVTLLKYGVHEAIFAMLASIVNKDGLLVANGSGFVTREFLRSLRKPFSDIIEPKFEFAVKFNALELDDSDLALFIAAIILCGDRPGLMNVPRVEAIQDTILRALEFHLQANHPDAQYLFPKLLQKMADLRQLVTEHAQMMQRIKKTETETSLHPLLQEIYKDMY
Sequence of Peroxisome proliferator-activated receptor gamma (Homo sapiens) (P37231 whole entry, looked up): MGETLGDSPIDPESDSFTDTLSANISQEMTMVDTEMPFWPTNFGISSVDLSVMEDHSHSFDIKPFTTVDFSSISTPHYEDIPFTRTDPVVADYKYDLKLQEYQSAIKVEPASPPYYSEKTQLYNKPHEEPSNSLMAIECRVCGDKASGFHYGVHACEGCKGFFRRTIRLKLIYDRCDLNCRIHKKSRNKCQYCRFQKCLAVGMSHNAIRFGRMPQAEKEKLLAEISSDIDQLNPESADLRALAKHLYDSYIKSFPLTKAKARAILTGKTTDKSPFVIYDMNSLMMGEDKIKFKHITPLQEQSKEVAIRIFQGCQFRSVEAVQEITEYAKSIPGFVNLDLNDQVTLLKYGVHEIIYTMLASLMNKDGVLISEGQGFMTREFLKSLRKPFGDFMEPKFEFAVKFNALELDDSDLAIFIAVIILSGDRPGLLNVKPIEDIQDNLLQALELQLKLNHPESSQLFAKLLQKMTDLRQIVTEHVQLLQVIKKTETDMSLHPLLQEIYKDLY
Sequence of Vitamin D3 receptor (Homo sapiens) (P11473 whole entry, looked up): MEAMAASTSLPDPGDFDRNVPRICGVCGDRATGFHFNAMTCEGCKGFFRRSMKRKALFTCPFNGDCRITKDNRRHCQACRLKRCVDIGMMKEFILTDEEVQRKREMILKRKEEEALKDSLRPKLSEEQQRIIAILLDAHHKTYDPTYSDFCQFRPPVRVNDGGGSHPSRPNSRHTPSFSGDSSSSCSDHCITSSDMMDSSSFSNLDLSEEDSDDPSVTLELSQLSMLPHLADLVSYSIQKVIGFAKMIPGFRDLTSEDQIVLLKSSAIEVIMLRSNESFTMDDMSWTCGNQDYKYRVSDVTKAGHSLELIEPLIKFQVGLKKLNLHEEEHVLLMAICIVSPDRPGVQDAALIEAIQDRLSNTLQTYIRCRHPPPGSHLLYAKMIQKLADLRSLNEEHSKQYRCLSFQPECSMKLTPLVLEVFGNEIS
Sequence of Bile acid receptor (Homo sapiens) (Q96RI1 whole entry, looked up): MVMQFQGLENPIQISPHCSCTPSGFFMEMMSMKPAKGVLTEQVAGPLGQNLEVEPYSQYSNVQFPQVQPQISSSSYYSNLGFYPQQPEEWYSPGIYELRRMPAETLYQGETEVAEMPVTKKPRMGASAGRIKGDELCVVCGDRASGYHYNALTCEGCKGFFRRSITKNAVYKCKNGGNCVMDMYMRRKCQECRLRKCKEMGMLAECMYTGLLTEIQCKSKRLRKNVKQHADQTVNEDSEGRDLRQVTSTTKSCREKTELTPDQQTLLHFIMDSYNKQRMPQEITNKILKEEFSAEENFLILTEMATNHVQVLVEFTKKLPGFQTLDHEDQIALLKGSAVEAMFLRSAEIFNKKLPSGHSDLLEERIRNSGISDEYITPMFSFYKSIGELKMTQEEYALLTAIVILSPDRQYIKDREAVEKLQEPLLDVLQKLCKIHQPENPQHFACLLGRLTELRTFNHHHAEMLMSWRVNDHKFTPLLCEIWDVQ
Sequence of Aryl hydrocarbon receptor (Homo sapiens) (P35869 whole entry, looked up): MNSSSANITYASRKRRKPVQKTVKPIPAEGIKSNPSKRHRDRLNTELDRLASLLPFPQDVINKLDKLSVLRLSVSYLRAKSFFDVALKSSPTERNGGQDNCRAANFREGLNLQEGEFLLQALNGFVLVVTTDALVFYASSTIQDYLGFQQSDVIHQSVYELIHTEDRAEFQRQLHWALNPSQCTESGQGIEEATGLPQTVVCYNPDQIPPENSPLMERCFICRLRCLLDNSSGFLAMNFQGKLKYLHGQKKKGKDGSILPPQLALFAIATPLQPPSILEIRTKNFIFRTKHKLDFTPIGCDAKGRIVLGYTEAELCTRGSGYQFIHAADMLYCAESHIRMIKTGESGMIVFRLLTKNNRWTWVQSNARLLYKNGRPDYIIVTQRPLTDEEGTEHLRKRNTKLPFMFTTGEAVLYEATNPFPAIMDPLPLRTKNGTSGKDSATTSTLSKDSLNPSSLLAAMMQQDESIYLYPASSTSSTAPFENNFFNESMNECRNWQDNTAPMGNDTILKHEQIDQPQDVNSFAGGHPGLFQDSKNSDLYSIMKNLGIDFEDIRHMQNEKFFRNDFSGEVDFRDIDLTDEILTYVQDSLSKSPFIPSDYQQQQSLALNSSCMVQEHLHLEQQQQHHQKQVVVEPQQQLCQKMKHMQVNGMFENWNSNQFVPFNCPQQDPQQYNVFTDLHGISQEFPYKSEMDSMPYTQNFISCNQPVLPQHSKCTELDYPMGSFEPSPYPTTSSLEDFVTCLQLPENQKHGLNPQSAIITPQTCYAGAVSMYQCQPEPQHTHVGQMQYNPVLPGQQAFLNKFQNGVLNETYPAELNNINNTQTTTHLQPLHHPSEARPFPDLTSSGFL

Compound	Potency [1]	Potency [2]	Potency [3]	Potency [4]	Potency [5]	Potency [6]	Potency [7]	Potency [8]	Potency [9]	Potency [10]	Potency [11]	Potency [12]	Potency [13]	Potency [14]	Potency [15]	Potency [16]	Potency [17]	Potency [18]	Potency [19]
CCN(CC)C(=S)S	inactive	inactive and 19.2 µM (active) and 30.6 µM (active)	inactive	inactive	inactive	13.9 µM (active) and 3.87 µM (active) and 4.9 µM (active)	inactive and 6.13 µM (active) and 3.47 µM (active)	12.4 µM (active)	22.1 µM (active) and 4.87 µM (active) and 7.76 µM (active)	inactive	4.87 µM (active) and 6.92 µM (active)	–	–	–	–	–	–	–	–
CN(C)CCc1c[nH]c2ccccc12	inactive	inactive	–	inactive	inactive	–	inactive	inactive	inactive	–	inactive	inactive	inactive	–	–	–	–	–	–
[F][Sn]([c]1ccccc1)([c]1ccccc1)[c]1ccccc1	inactive	3.86 µM (active)	–	0.616 µM (active)	0.344 µM (active)	0.871 µM (active)	0.977 µM (active)	0.977 µM (active)	1.55 µM (active)	inactive	490 nM (active)	–	–	–	–	–	–	–	–
CN=C=O	inactive	inactive	–	inactive	inactive	inactive	inactive	inactive	inactive	–	–	inactive	–	inactive	inactive	inactive	–	–	–
O=C(NC(=O)c1c(F)cccc1F)Nc1ccc(Oc2ccc(C(F)(F)F)cc2Cl)cc1F	inactive	inactive	–	inactive	inactive	inactive	–	–	inactive	–	–	–	–	inactive	–	inactive	inactive	inactive	–
CC(=O)[O-].CC(=O)[O-].O.O.[Zn+2]	inactive	inactive	–	inactive	inactive	inactive	inactive	inactive	inactive	–	inactive	inactive	–	inactive	–	–	–	–	–
O=[N+]([O-])c1cc(C(F)(F)F)c(Cl)c([N+](=O)[O-])c1Nc1ncc(C(F)(F)F)cc1Cl	77 µM (active)	13.7 µM (active)	–	1.1 µM (active)	7.7 µM (active)	8.71 µM (active)	6.16 µM (active)	15.5 µM (active)	21.9 µM (active)	–	4900 nM (active)	–	–	6.16 µM (active)	–	–	–	–	–
COP(=O)(OC)O/C(=C\Cl)c1cc(Cl)c(Cl)cc1Cl	inactive	inactive	4.9 µM (active)	–	–	inactive	inactive	inactive	–	–	–	–	–	inactive	–	–	inactive	inactive	inactive
C=Cc1cccc(CCl)c1	inactive	inactive	–	inactive	inactive	–	inactive	inactive	inactive	–	–	55.9 µM (active)	–	inactive	–	–	inactive	inactive	inactive
CCc1cccc(C)c1N(C(=O)CCl)[C@@H](C)COC	inactive	inactive	–	–	inactive	inactive	inactive	inactive	inactive	–	–	9.69 µM (active)	–	–	–	–	–	–	inactive
Clc1ccc(C2(Cn3cncn3)OCCO2)c(Cl)c1	inactive	inactive	–	–	inactive	inactive	inactive	inactive	inactive	–	inactive	–	–	inactive	inactive	inactive	–	–	inactive
CCC(OC(C)=O)C(CC(C)NC)(c1ccccc1)c1ccccc1 (stereo unspecified)	inactive	69.2 µM (active)	–	–	77.6 µM (active)	15.5 µM (active)	30.9 µM (active)	61.6 µM (active)	69.2 µM (active)	inactive	–	–	–	–	–	–	–	inactive	–
